This note sets out measurements from PubChem BioAssay AID743402 (Broad Institute, 2014).

Out of some 1,200 compounds screened, about 140 (12%) were called active.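 Rule for the calls: active = fitted curve falls past -35% activity change at a dose under twice the top valid dose, in every replicate test; inconclusive = replicate tests disagree on the call; inactive = the rest, including activity in the opposite direction.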 Not all results are given here.

This assay can be described thus: restoration of mutant CFTR halide transport – FRT cells, YFP quenching, cherry-pick, dose response (AID 743402).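 Note: compounds act as correctors raising surface CFTR-F508del before acute activation.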 Particulars: FRT CFTR-F508del YFP iodide quenching, 24 h, channel opened with forskolin and a potentiator; series mostly up to 26 µM.
For `OC[C@@H]1CN(Cc2ccc(-c3ccccc3)cc2)C[C@H](n2cnc3c(NC4CC4)ncnc32)O1`, the activity change, negative = more quenching (active) entry is “inactive”.

Regarding `COc1ccccc1NC(=O)CSc1ccc(-c2ccccn2)nn1`, the activity change, negative = more quenching (active) entry was “inactive”.

Take `COc1ccccc1N=C1SC(C(=O)Nc2cccc(Cl)c2Cl)C(N)=C1C(N)=O` (centres undefined): the activity change, negative = more quenching (active) result is “inactive”.

For `CC(C)C[C@H]1CN([C@@H](Cc2ccc(O)cc2)CN2CCC[C@H]2CN2C(=O)C(=O)NC[C@@H]2Cc2ccccc2)C(=O)C(=O)N1CC1CCCCC1`, the activity change, negative = more quenching (active) result was “inactive”.

Turning to `CCC(=O)N1CC2(CCN(Cc3ccc(Cl)cc3)CC2)c2c(n(C)c3cc(OC)ccc23)[C@H]1CO`, the activity change, negative = more quenching (active) entry was “inactive”.

As to `COC(=O)C1=CN(c2ccc(OC)cc2OC)C(N)=C(C#N)C1c1ccccc1F` (centres undefined), the activity change, negative = more quenching (active) result is “inactive”.

Consider `CCCC(=O)NC(c1ccc(Cl)cc1)c1ccc2cccnc2c1O` (centres undefined), for which the activity change, negative = more quenching (active) result is “inactive”.

As to `Cc1cccc(NC(=S)N/N=C/c2cccc(O)c2)c1C`, the activity change, negative = more quenching (active) result is “inactive”.

Regarding `Cc1cnc(NC(=O)c2ccc3c(c2)OCCO3)s1`, the activity change, negative = more quenching (active) result is “inactive”.

Turning to `Cc1cc(Br)cc(/C=N/NC(=O)c2ccc3c(c2)OCO3)c1O`, the activity change, negative = more quenching (active) entry is “inactive”.

As for `O=C(Cc1ccc(Br)cc1)NCc1ccccc1`, the activity change, negative = more quenching (active) entry is “inactive”.

Regarding `Cc1nc(N)[nH]c(=O)c1CCCNS(=O)(=O)c1ccc([N+](=O)[O-])cc1`, the activity change, negative = more quenching (active) entry is “inactive”.

Turning to `CC(C)CN(CCCNC(=O)CN1C(=O)CSc2ccc(S(=O)(=O)N3CCOCC3)cc21)CC(C)C`, the activity change, negative = more quenching (active) entry is “inactive”.

Consider `CCN(CC)C(=O)c1oc2ccc(S(=O)(=O)N3CC(C)CC(C)C3)cc2c1C` (centres undefined), for which the activity change, negative = more quenching (active) result was “inactive”.

Turning to `O=C(N=Nc1c(O)[nH]c2ccc(Br)cc12)c1ccccc1-n1cccc1`, the activity change, negative = more quenching (active) entry is “inactive”.

On to `Cn1cccc1/C=C1\SC(=Nc2cccc(O)c2)NC1=O`, for which the activity change, negative = more quenching (active) result was “inactive”.

As for `Cc1ccc(C2NC(=O)c3ccccc3N2)c(C)c1` (centres undefined), the activity change, negative = more quenching (active) result was “inactive”.

In the case of `Cn1cc(C(=O)N/N=C/c2ccc3c(c2)OCO3)c2ccccc21`, the activity change, negative = more quenching (active) entry was “inactive”.

Turning to `COc1cc(OC)c2c(-c3cccc(-c4cccc(N)c4)c3)cc(=O)oc2c1`, the activity change, negative = more quenching (active) entry was “inactive”.

With `CC(C)Nc1ccc(Nc2ccnc3cc4ccccc4cc23)cc1`, the activity change, negative = more quenching (active) entry was “inactive”.

For the compound `COc1ccc(-c2ccc3c(c2)[C@H]2[C@H](CCN2S(=O)(=O)c2ccc(OC)cc2)[C@H](CO)N3C)cc1`, the activity change, negative = more quenching (active) entry is “inactive”.

On to `CN1c2ccc(-c3ccc(F)cc3)cc2[C@H]2[C@H](CCN2S(=O)(=O)c2cccc(F)c2)[C@@H]1CO`, for which the activity change, negative = more quenching (active) entry is “inactive”.

Regarding `Cc1ccccc1S(=O)(=O)N1C[C@@H]2N[C@H](C1)C2c1ccc(-c2cccc(C#N)c2)cc1` (some centres undefined), the activity change, negative = more quenching (active) entry was “inactive”.

Consider `CCCNC(=O)N1CC2(CN(S(=O)(=O)c3cccc(OC)c3)C2)c2c(n(C)c3cc(OC)ccc23)[C@H]1CO`, for which the activity change, negative = more quenching (active) result was “inactive”.

Consider `COc1cccc(-c2ccc([C@H]3[C@@H](CO)N(C(=O)c4ccccn4)[C@H]3C#N)cc2)c1`, for which the activity change, negative = more quenching (active) result is “inactive”.

Consider `Cc1cccc(S(=O)(=O)N2C[C@H]3[C@@H](c4ccccc42)[C@H](CO)N3CC2CCCC2)c1`, for which the activity change, negative = more quenching (active) entry was “inactive”.

As to `Cc1ccc(C)c(C2NC(=O)c3ccccc3N2)c1` (centres undefined), the activity change, negative = more quenching (active) entry is “inactive”.

Turning to `COC(=O)CSC1=C(C#N)C(c2ccc(C)o2)CC(=O)N1` (centres undefined), the activity change, negative = more quenching (active) entry is “inactive”.

For `COc1ccccc1CNC(=O)Nc1nc(C(N)Cc2ccc(Cl)cc2)cs1` (centres undefined), the activity change, negative = more quenching (active) result is “inactive”.

`CN(C)CCCN(C(=O)c1ccco1)c1nc(-c2ccc(Cl)cc2)cs1`: the activity change, negative = more quenching (active) entry was “inactive”.

Consider `O=C(CCc1ccccc1)NCC(c1ccco1)N1CCc2ccccc21` (centres undefined), for which the activity change, negative = more quenching (active) entry was “inactive”.

With `CCOC(=O)c1oc2ccc(S(=O)(=O)n3nc(-c4ccccc4)cc3N)cc2c1C`, the activity change, negative = more quenching (active) entry was “inactive”.

Consider `Cc1ccc(C(=O)N/N=C/c2cc(Br)ccc2O)cn1`, for which the activity change, negative = more quenching (active) entry is “inactive”.

On to `Cc1ccc(-c2ccc3c(c2)O[C@H](CN(C)Cc2ccccn2)[C@@H](C)CN([C@@H](C)CO)S3(=O)=O)cc1`, for which the activity change, negative = more quenching (active) entry is “inactive”.

Take `O=[N+]([O-])c1ccc(N=Nc2c(Cl)cc(O)cc2Cl)cc1`: the activity change, negative = more quenching (active) result is “inactive”.

Consider `COc1ccc(OC)c2[nH]c(C(=O)N/N=C/c3ccccc3O)cc12`, for which the activity change, negative = more quenching (active) entry was “inactive”.

Turning to `Cc1ccc(-c2ccc3c(c2)O[C@@H](CN(C)Cc2ccccn2)[C@H](C)CN([C@H](C)CO)S3(=O)=O)cc1`, the activity change, negative = more quenching (active) result was “inactive”.

With `Cn1c(C(=O)c2ccccc2[N+](=O)[O-])nc2ccccc21`, the activity change, negative = more quenching (active) result is “inactive”.

In the case of `Cc1cccc(N2CCN(S(=O)(=O)c3cc(-c4cc(C)no4)ccc3C)CC2C)c1` (centres undefined), the activity change, negative = more quenching (active) entry was “inactive”.

For `C[C@@H]1CN([C@H](C)CO)S(=O)(=O)c2ccc(-c3ccccc3)cc2O[C@H]1CN(C)Cc1ccccn1`, the activity change, negative = more quenching (active) entry was “inactive”.

Take `COc1ccc(-c2ccc3c(c2)[C@H]2[C@H](CCN2S(=O)(=O)c2ccc(OC)cc2)[C@@H](CO)N3)cc1`: the activity change, negative = more quenching (active) result was “inactive”.

On to `O=C(C[C@@H]1CC[C@H]2[C@@H](COC[C@H](O)CN2Cc2ccc3c(c2)OCO3)O1)Nc1ccc(-c2ccccc2)cc1`, for which the activity change, negative = more quenching (active) was 21.4% [at 2.85 µM] (inactive).

Regarding `COc1cc2c(-c3ccccc3)c(C)oc2cc1/C=N/NC(N)=S`, the activity change, negative = more quenching (active) entry is “inactive”.

As to `Cc1ccc(/C=N/NC(=O)c2c(-c3ccccc3)noc2C)c(O)c1`, the activity change, negative = more quenching (active) entry is “inactive”.

On to `CO/N=C\CC(=O)Nc1ccc(Cl)cc1Cl`, for which the activity change, negative = more quenching (active) entry was “inactive”.

Take `CCOc1cc(/C=N/NC(=O)N/N=C/c2ccc(O)c(OCC)c2)ccc1O`: the activity change, negative = more quenching (active) result is “inactive”.

For the compound `COc1ccc(C2c3ccc4ccccc4c3Oc3ncn(CCCO)c(=N)c32)cc1OC` (centres undefined), the activity change, negative = more quenching (active) entry is “inactive”.

In the case of `CCOC(=O)c1c(NC(=O)C(=O)N/N=C/c2ccccc2O)sc2c1CCCCC2`, the activity change, negative = more quenching (active) entry is “inactive”.

Turning to `O=c1c2ccccc2oc2cc(-c3ccc4[nH]ccc4c3)ccc12`, the activity change, negative = more quenching (active) entry was “inactive”.

For `O=C(NCCOc1ccccc1F)c1cc([N+](=O)[O-])ccc1N1CCOCC1`, the activity change, negative = more quenching (active) result is “inactive”.

For `CCOc1ccc(C(=O)COC(=O)Cc2n[nH]c(=O)c3ccccc23)cc1`, the activity change, negative = more quenching (active) result was “inactive”.

As to `O=C1c2cccc3c(O)ccc(c23)C(=O)N1c1ccc(Cl)cc1`, the activity change, negative = more quenching (active) result was “inactive”.

As to `CCN1C(=O)c2cccc3c(S(=O)(=O)N(C(C)=O)c4ccc(OC(C)=O)cc4)ccc1c23`, the activity change, negative = more quenching (active) entry is “inactive”.

As to `C/C(=N\Nc1ncnc2sc(C)c(C)c12)c1ccccn1`, the activity change, negative = more quenching (active) entry is “inactive”.

Turning to `Cn1cccc1/C=C1\SC(=Nc2ccccc2)NC1=O`, the activity change, negative = more quenching (active) entry is “inactive”.

Consider `CCc1cc(-c2nnn(CCC3COCCO3)c2CC)ccc1-c1cn(Cc2ccc3ccccc3c2)nn1` (centres undefined), for which the activity change, negative = more quenching (active) entry is “inactive”.

Turning to `COc1cc(NC(=O)c2csc(N)n2)cc(C(=O)Nc2cccc(C(F)(F)F)c2)c1`, the activity change, negative = more quenching (active) entry is “inactive”.

With `O=C(C1CCCCC1)N1CC(=O)N2[C@@H](CO)[C@H](c3ccc(C#Cc4cccc(F)c4)cc3)[C@@H]2C1`, the activity change, negative = more quenching (active) entry is “inactive”.

Take `CC1=Nc2cc(C(=O)NCC3CCCO3)ccc2Sc2ccc(C)cc21` (centres undefined): the activity change, negative = more quenching (active) entry was “inactive”.

In the case of `COc1ccccc1NC(=S)N(Cc1ccco1)Cc1cc2cc(C)cc(C)c2[nH]c1=O`, the activity change, negative = more quenching (active) result is “inactive”.

For `CC(=O)O[C@H]1C(=O)[C@]2(C)[C@H]([C@H](OC(=O)c3ccccc3)[C@]3(O)C[C@H](OC(=O)[C@H](O)[C@@H](NC(=O)c4ccccc4)c4ccccc4)C(C)=C1C3(C)C)[C@]1(OC(C)=O)CO[C@@H]1C[C@@H]2O`, the activity change, negative = more quenching (active) entry is “inactive”.

Take `COc1cc2c(cc1OC)C(C)N(C(=O)Nc1cc(C)cc(C)c1)CC2` (centres undefined): the activity change, negative = more quenching (active) result was “inactive”.

For `C=CCN1c2ccccc2[C@]23C[C@@H](C(=O)OC)N(C(=O)c4cccs4)C2=NC(C(=O)OC)=C(C(=O)OC)[C@H]13`, the activity change, negative = more quenching (active) entry was “inactive”.

`C[C@H]1CN([C@@H](C)CO)C(=O)Cc2cc(NC(=O)Nc3ccc(C(F)(F)F)cc3)ccc2O[C@H]1CN(C)S(=O)(=O)c1ccccc1`: the activity change, negative = more quenching (active) entry is “inactive”.

With `O=C(N/N=C\c1c(O)ccc2ccccc12)c1cncc(Br)c1`, the activity change, negative = more quenching (active) entry is “inactive”.

Turning to `C[C@H]1CN([C@@H](C)CO)S(=O)(=O)c2ccc(C#Cc3ccc(F)cc3)cc2O[C@H]1CN(C)C(=O)NC1CCCC1`, the activity change, negative = more quenching (active) result was “inactive”.

In the case of `COc1ccc(OC)c(Nc2cc(C)nc3ccc(C)cc23)c1`, the activity change, negative = more quenching (active) result was “inactive”.

Take `C[C@H]1CN([C@@H](C)CO)S(=O)(=O)c2ccc(-c3ccc(C#N)cc3)cc2O[C@@H]1CN(C)Cc1ccccn1`: the activity change, negative = more quenching (active) result was “inactive”.

For `Oc1ccc2ccccc2c1C=NNc1ccccn1`, the activity change, negative = more quenching (active) entry was “inactive”.

For the compound `Cc1cccc(Nc2nc(N)nc(-c3oc4ccccc4c3C)n2)c1`, the activity change, negative = more quenching (active) entry is “inactive”.

In the case of `CCOC(=O)c1ccc(Nc2sc(C(=O)c3cccc([N+](=O)[O-])c3)c(N)c2C#N)cc1`, the activity change, negative = more quenching (active) entry was “inactive”.

In the case of `CCc1ccc(-c2nc(C(N)=O)c3[nH]c(=O)n(-c4ccccc4OC)c3n2)cc1`, the activity change, negative = more quenching (active) result is “inactive”.

For the compound `Nc1sc(-c2ccccc2)cc1-c1n[nH]c(=S)n1C1CCCCC1`, the activity change, negative = more quenching (active) result was “inactive”.

`Cc1ccc(C)c(CSc2nc3[nH]ncc3c(=O)[nH]2)c1`: the activity change, negative = more quenching (active) entry was “inactive”.
